In PubChem BioAssay:
Activity calls are given as the source filed them.

Columns and labels:
[1] = optical density shifts of acrAB sulA E. coli – strain DRC41, OD650, 48 h, E. coli filamentation inducer project, primary screen (AID 1152); conditions: higher = more signal, called active from +8 up or from −8 down;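 also: E. coli MC1000 strain DRC41 lacking acrAB efflux pump and sulA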
[2] = probe aLefty1 binding on compound microarray – biochemical, small-molecule microarray, 635/667 nm fluorescence, primary screen (AID 1153); conditions: higher = more signal;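 also: score merges spot fluorescence with signal-to-noise ratio from the scanned slide images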
[3] = plasmodial surface anion channel blockers, osmotic lysis – cell-based, P. falciparum Indochina, OD700, 1 h, primary screen (AID 1154); conditions: P. falciparum Indochina infected RBC osmotic lysis, higher = more signal, called active from +8 up or from −8 down
[4] = plasmodial surface anion channel blockers, osmotic lysis – cell-based, P. falciparum Indochina, OD700, 2 h, primary screen (AID 1155);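 also: lysis reports solute entry through the parasite surface anion channel PSAC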; conditions: P. falciparum Indochina infected erythrocytes, higher = more signal, called active from +8 up or from −8 down
[5] = changes in parasitized red cell lysis, either direction – P. falciparum Indochina, OD700, 3 h, PSAC antagonist project, primary screen (AID 1156); conditions: P. falciparum-infected erythrocytes, osmotic lysis, higher = more signal, called active from +8 up or from −8 down
[6] = plasmodial surface anion channel blockers, osmotic lysis – cell-based, P. falciparum Indochina, OD700, 18 h, primary screen (AID 1157); conditions: P. falciparum Indochina infected erythrocytes, osmotic lysis OD700, 18 h; higher = more signal, called active from +8 up or from −8 down
[7] = S6 kinase pathway phospho-S6 level changes – cell-based, A549, cytoblot, luminescence, serum-stimulated, primary screen (AID 1158); conditions: 5 h, higher = more signal;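 also: serum-stimulated A549 lung adenocarcinoma cells; signal is phosphorylated S6 detected by cytoblot immunostaining with HRP secondary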
[8] = target: NADPH oxidase 2 (Homo sapiens) (UniProt P04839); test: compounds shifting NOX2 Amplex Red fluorescence – cell-based, HEK293-NOX2, PMA-stimulated, NOX inhibitor project, primary screen (AID 1159); conditions: 45 min, higher = more signal, called active from +8 up or from −8 down; also: test concentration not given here
[9] = target: NADPH oxidase 4 (Homo sapiens) (UniProt Q9NPH5); test: compounds shifting NOX4 Amplex Red fluorescence – cell-based, HEK293-NOX4, tetracycline-induced, NOX inhibitor project, primary screen (AID 1160); conditions: HEK293-NOX4, Amplex Red H2O2 fluorescence, 45 min; higher = more signal, called active from +8 up or from −8 down
[10] = target: NADPH oxidase 5 (Homo sapiens) (UniProt Q96PH1); test: compounds shifting NOX5 Amplex Red fluorescence – cell-based, HEK293-NOX5, NOX inhibitor project, primary screen (AID 1161); conditions: HEK293-NOX5, ionomycin, 45 min, higher = more signal
[11] = compound effects on lung adenocarcinoma cell viability – A549, calcein-AM fluorescence, 48 h, basal, profiling panel (AID 1162); conditions: higher = more signal; also: test concentration not given here
[12] = compound effects on differentiated 3T3-L1 adipocyte viability – cell-based, 3T3-L1 adipocytes, calcein-AM fluorescence, 48 h, basal, profiling panel (AID 1163); conditions: 3T3-L1 adipocytes viability, higher = more signal; also: test concentration not given here
[13] = compound effects on hepatocellular carcinoma cell viability – HepG2, calcein-AM fluorescence, 48 h, basal, profiling panel (AID 1164); conditions: higher = more signal; also: test concentration not given here
[14] = compound effects on multiple myeloma cell viability – MM1S, calcein-AM fluorescence, 48 h, basal, profiling panel (AID 1165); conditions: higher = more signal; also: test concentration not given here
[15] = calcein-AM signal in unstimulated myeloma cells – cell-based, calcein-AM fluorescence, 48 h, PK04 Diversity Set, profiling panel (AID 1166); conditions: RPMI8226 myeloma viability, higher = more signal;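 also: cells grown under basal conditions without added stimulus; test concentration not given here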
[16] = JC-1 mitochondrial signal, unstimulated HepG2 cells – cell-based, JC-1 fluorescence, 24 h, 100 nL compound, profiling panel (AID 1167); conditions: HepG2 mitochondrial potential, higher = more signal; also: test concentration not given here
[17] = JC-1 mitochondrial signal, unstimulated adipocytes – cell-based, JC-1 fluorescence, 3T3-L1 adipocytes, 24 h, 100 nL compound, profiling panel (AID 1168); conditions: JC-1 mitochondrial fluorescence, higher = more signal, called active from +8 up or from −8 down; also: test concentration not given here
[18] = JC-1 mitochondrial signal, unstimulated myeloma cells – cell-based, JC-1 fluorescence, RPMI8226, 24 h, 100 nL compound, profiling panel (AID 1169); conditions: JC-1 mitochondrial potential fluorescence, higher = more signal; also: test concentration not given here
[19] = JC-1 mitochondrial signal, unstimulated MM1S myeloma – cell-based, JC-1 fluorescence, 24 h, 100 nL compound, profiling panel (AID 1170); conditions: MM1S mitochondrial potential, higher = more signal; also: test concentration not given here
[20] = resazurin metabolic signal in A549 cells – cell-based, resazurin fluorescence, 24 h, PK04 Diversity Set, profiling panel (AID 1171); conditions: A549 viability, higher = more signal, called active from +8 up or from −8 down; also: test concentration not given here

Sequence of NADPH oxidase 5 (Homo sapiens) (Q96PH1 whole entry, looked up): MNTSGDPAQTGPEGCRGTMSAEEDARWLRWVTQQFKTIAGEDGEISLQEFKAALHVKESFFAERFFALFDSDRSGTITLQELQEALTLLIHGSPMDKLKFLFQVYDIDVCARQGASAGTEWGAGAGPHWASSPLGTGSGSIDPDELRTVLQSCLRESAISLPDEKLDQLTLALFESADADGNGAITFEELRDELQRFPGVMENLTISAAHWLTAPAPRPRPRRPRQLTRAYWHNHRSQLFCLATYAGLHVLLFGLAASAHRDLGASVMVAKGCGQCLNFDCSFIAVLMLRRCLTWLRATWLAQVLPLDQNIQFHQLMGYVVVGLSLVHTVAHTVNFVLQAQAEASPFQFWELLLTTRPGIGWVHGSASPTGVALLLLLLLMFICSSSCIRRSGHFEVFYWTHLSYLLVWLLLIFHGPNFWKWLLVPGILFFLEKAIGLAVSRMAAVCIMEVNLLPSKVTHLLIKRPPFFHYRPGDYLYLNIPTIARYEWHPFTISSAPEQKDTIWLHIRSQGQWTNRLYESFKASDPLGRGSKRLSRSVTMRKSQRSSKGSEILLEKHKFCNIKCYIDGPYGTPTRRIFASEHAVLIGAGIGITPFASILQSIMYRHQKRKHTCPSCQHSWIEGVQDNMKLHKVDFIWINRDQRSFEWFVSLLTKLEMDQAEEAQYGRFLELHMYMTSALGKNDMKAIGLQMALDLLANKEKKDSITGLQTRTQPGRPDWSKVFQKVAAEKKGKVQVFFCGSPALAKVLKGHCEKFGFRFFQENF
Sequence of NADPH oxidase 2 (Homo sapiens) (P04839 whole entry, looked up): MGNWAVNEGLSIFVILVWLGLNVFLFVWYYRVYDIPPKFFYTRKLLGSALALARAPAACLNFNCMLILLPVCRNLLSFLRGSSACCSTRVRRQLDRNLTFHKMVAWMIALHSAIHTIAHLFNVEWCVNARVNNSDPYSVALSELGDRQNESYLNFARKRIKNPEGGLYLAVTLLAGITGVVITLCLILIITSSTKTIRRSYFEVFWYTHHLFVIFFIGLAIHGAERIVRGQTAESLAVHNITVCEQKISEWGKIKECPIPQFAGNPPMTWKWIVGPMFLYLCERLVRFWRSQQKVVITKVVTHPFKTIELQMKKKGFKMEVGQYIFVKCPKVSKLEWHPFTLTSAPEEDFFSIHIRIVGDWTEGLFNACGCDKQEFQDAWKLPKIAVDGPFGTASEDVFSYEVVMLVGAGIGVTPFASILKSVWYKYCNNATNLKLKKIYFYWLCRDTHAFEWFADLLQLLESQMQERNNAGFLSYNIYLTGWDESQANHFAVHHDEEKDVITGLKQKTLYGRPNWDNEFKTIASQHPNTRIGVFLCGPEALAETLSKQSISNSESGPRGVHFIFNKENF
Sequence of NADPH oxidase 4 (Homo sapiens) (Q9NPH5 whole entry, looked up): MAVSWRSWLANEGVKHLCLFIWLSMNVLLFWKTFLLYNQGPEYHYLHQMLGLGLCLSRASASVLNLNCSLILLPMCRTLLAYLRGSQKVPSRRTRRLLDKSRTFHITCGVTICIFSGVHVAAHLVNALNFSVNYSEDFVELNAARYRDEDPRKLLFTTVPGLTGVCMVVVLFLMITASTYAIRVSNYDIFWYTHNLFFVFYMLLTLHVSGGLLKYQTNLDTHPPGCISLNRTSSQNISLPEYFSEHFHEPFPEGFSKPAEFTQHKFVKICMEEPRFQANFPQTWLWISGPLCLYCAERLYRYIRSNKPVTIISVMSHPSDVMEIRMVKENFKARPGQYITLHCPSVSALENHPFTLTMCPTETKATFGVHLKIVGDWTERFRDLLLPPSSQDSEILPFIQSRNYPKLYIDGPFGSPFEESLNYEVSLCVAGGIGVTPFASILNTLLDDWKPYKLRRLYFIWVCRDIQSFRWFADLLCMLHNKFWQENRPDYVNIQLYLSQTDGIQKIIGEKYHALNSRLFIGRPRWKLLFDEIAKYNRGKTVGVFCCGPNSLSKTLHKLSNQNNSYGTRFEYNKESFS

Row | SMILES | z-score [1] | composite z-score [2] | z-score [3] | z-score [4] | z-score [5] | z-score [6] | z-score [7] | z-score [8] | z-score [9] | z-score [10] | z-score [11] | z-score [12] | z-score [13] | z-score [14] | z-score [15] | z-score [16] | z-score [17] | z-score [18] | z-score [19] | z-score [20]
1 | COCCOC(=O)N1C(=O)[C@@]2(c3cc(C#CCNC(N)=O)ccc31)[C@H](C(=O)N1CCN(c3ncccn3)CC1)[C@H]1C(=O)O[C@H](c3ccccc3)[C@H](c3ccccc3)N1[C@@H]2c1ccccc1OCCO | 1.07 (inactive) | 0.248 | 2.72 (inactive) | 1.32 (inactive) | 0.749 (inactive) | 0.883 (inactive) | 0.915 | 1.99 (inactive) | 0.756 (inactive) | -1.08 | -0.246 | 1.24 | -0.539 | -0.648 | -0.876 | -1.43 | 1.29 (inactive) | -1.09 | -1.04 | 1.02 (inactive)
2 | COc1ccc(C#Cc2ccc3c(c2)[C@]2(C(=O)N3)[C@H](C(=O)NC[C@H](O)c3ccccc3)[C@H]3C(=O)O[C@H](c4ccccc4)[C@H](c4ccccc4)N3[C@@H]2c2ccccc2OCCO)cc1 | -0.13 (inactive) | 0.29 | 1.78 (inactive) | 1.95 (inactive) | -0.054 (inactive) | 1.41 (inactive) | -0.0009 | 1.53 (inactive) | 0.36 (inactive) | 0.24 | -1.86 | 0.0393 | -3.16 | -3.35 | -3.4 | -2.27 | 2.97 (inactive) | -0.865 | -1.7 | -1.58 (inactive)
3 | C[C@H]1NC(=O)[C@H](Cc2ccccc2)NC(=O)[C@@]23C(=O)N[C@@H](Cc4ccccc4)C2[C@H](C)[C@@]2(C)O[C@H]2C3/C=C/C/C=C\CNC1=O (stereo not given in full) | 0.806 (inactive) | -0.193 | 2.27 (inactive) | 0.142 (inactive) | -0.112 (inactive) | 0.501 (inactive) | 0.423 | -0.287 (inactive) | -1.42 (inactive) | -0.197 | 1.1 | 0.827 | 0.514 | -0.0775 | -1.27 | 0.542 | 0.342 (inactive) | 0.0827 | 0.782 | 0.229 (inactive)
4 | COCCCNC(=O)[C@@]1(c2ccc([N+](=O)[O-])cc2)CC(=O)N(CC23CC4CC(CC(C4)C2)C3)[C@@H]1c1ccc(CO)cc1 | 0.697 (inactive) | 0.616 | 4.55 (inactive) | 0.958 (inactive) | 1.47 (inactive) | 0.888 (inactive) | 0.0694 | -0.237 (inactive) | -1.44 (inactive) | -1.74 | -0.995 | 0.109 | 0.198 | -1.93 | -2.42 | 0.461 | -0.381 (inactive) | 0.0554 | -0.784 | -0.968 (inactive)
5 | COc1ccc(C#Cc2ccc3c(c2)[C@]2(C(=O)N3)[C@H](C(=O)NC[C@H](O)c3ccccc3)[C@H]3C(=O)O[C@H](c4ccccc4)[C@H](c4ccccc4)N3[C@@H]2c2ccc(OCCO)cc2)cc1 | -0.877 (inactive) | 0.0711 | 2.93 (inactive) | 1.97 (inactive) | -0.0845 (inactive) | 1.52 (inactive) | -0.321 | 1.4 (inactive) | -1.22 (inactive) | 0.636 | 0.415 | 1.17 | -0.425 | -1.82 | -1.07 | -1.51 | 2.53 (inactive) | -1.04 | -0.733 | -0.171 (inactive)
6 | Cc1ccc(S[C@]2(C(=O)O)CC(=O)N(C3Cc4ccccc4C3)[C@@H]2c2ccc(CO)cc2I)cc1 | -0.453 (inactive) | -0.0559 | 6.6 (inactive) | 1.1 (inactive) | 0.356 (inactive) | 0.474 (inactive) | -0.148 | 1.84 (inactive) | -2.99 (inactive) | -1.78 | 0.214 | 0.278 | -0.671 | -2.95 | -2.88 | 0.0324 | -0.939 (inactive) | -0.137 | -0.717 | 0.477 (inactive)
7 | C=C[C@@H](COC(C)=O)N(Cc1ccccc1[N+](=O)[O-])S(=O)(=O)c1ccc(Br)cc1 | 1.43 (inactive) | -0.339 | 2.44 (inactive) | -0.407 (inactive) | -0.885 (inactive) | -0.709 (inactive) | 3.16 | -4.3 (inactive) | -0.628 (inactive) | -1.98 | 1.8 | 0.425 | -0.491 | -0.531 | 0.0618 | -0.464 | -0.34 (inactive) | -0.872 | -0.189 | -1.61 (inactive)
8 | COC(=O)C(CC#Cc1ccc2c(c1)[C@]1(C(=O)N2)[C@H](c2ccc(OCCO)cc2)N2[C@H](c3ccccc3)[C@H](c3ccccc3)OC(=O)[C@H]2[C@@H]1C(=O)NC[C@H](O)c1ccccc1)C(=O)OC | 1.57 (inactive) | 0.0903 | 2.5 (inactive) | 1.14 (inactive) | 0.829 (inactive) | 0.664 (inactive) | 0.219 | 2.1 (inactive) | 1.2 (inactive) | 0.489 | 0.876 | 1.04 | 1.31 | -1.67 | -1.2 | -1.13 | 0.833 (inactive) | -1.29 | -1.35 | 0.795 (inactive)
9 | CCCC[C@H]1OB(O)C[C@H]2C1=C(C)C[C@H]1C(=O)N(Cc3ccccc3)C(=O)[C@H]12 | 1.53 (inactive) | -0.147 | 1.27 (inactive) | 0.0503 (inactive) | -0.348 (inactive) | 0.157 (inactive) | 0.918 | 0.0393 (inactive) | 0.765 (inactive) | 0.789 | 0.601 | 0.379 | -0.152 | -0.551 | -0.0458 | -0.432 | 0.203 (inactive) | -0.333 | 0.625 | 0.174 (inactive)
